Out of some 190,000 compounds screened, about 110 (0.058%) were called active. Another 2% or so got no clear call; they are omitted. Only a selection was taken, and actives are over-represented in it overall. A number with no mark means an inactive call.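 The calls were made as follows: active = fluorescent GTP binding to Rab7 beads changed by at least 20 points from the 100% baseline, either direction, mostly lower; inconclusive = compound itself probably fluorescent, or too few beads counted; inactive = the rest.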

The source of these data is PubChem BioAssay AID758 (NMMLSC, 2007).

The subject of this experiment is Rab7 GTPase wild type (dog), Bodipy-FL-GTP binding. Kind of experiment: wildtype dog Rab7 nucleotide binding alteration – biochemical, multiplex bead flow cytometry, primary screen (AID 758).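 Also: median green fluorescence of bound Bodipy-FL-GTP per Rab7 bead population.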 As to conditions: GST-Rab7 beads, fluorescent GTP binding, at 10 µM, actives lie on both sides, untreated = 100%, excess cold GTP = 0%. (A flow cytometer gives signals particle by particle.)
For the compound `CCOC(=O)C1(Cc2cccc(OC)c2)CCN(C(C)COC)CC1` (stereo not drawn), the GTP binding activity (percent of control) is 104%.

In the case of `CCSC1=NCCN1S(=O)(=O)c1ccc(F)cc1`, the GTP binding activity (percent of control) was 105%.

Turning to `CCOC(=O)CCCNC(=O)COC(=O)/C=C/c1ccc2c(c1)OCO2`, the GTP binding activity (percent of control) was 90%.

Consider `CCN(CC)CCCSc1nc2ccccc2s1`, for which the GTP binding activity (percent of control) is 104%.

`CN(C)/C=C(/C(=O)c1ccccc1Cl)S(C)(=O)=O`: the GTP binding activity (percent of control) is 104%.

Consider `CCCCC(CC)CNC(=O)C(=O)C1C(=O)Nc2ccccc21` (stereo not drawn), for which the GTP binding activity (percent of control) is 103%.

For `CCOC(=O)C1(CC2CCCCO2)CCN(Cc2nc(-c3cccs3)oc2C)CC1` (stereo not drawn), the GTP binding activity (percent of control) is 99%.

`C/C(CC(=O)N1CCN(C=O)CC1)=N\NC(=O)c1ccc(Br)cc1`: the GTP binding activity (percent of control) is 102%.

For the compound `Cc1ccc(NC(=O)Cn2c(=O)n(CCC(=O)NC3CCN(Cc4ccccc4)CC3)c(=O)c3ccccc32)cc1`, the GTP binding activity (percent of control) was 102%.

For the compound `CCOc1ccc(/C=N/Nc2nncc(-c3ccccc3)n2)cc1OC`, the GTP binding activity (percent of control) was 102%.

Take `NC(N)=N/N=C/c1ccc(Cl)c([N+](=O)[O-])c1`: the GTP binding activity (percent of control) is 103%.

With `O=C1CS(=O)CN1c1ccc(Oc2ccccc2)cc1` (stereo not drawn), the GTP binding activity (percent of control) is 93%.

As for `Fc1cc(Br)ccc1NC(=S)Nc1cccnc1`, the GTP binding activity (percent of control) was 104%.

For the compound `CC(Nc1nc(N2CCN(CCO)CC2)nc2ccccc12)c1ccccc1` (stereo not drawn), the GTP binding activity (percent of control) is 98%.

Consider `CCN(CC)S(=O)(=O)c1ccc(N(C)CCc2ccc(OC)c(OC)c2)nc1`, for which the GTP binding activity (percent of control) is 96%.

On to `Cc1ccc(OCCCC(=O)NC(C)c2ccccc2)c(C)c1` (stereo not drawn), for which the GTP binding activity (percent of control) is 97%.

With `COC(=O)c1ccc(CN2CCC(CO)(Cc3ccc(OC)cc3)CC2)cc1`, the GTP binding activity (percent of control) was 103%.

`Cc1ccc(NC(=O)CNCc2ccccn2)cc1S(=O)(=O)N(C)C`: the GTP binding activity (percent of control) is 101%.

As to `CC(O)c1cccc(NC(=O)Cc2cccc3ccccc23)c1` (stereo not drawn), the GTP binding activity (percent of control) was 93%.

With `O=C(C1CCN(C2CCN(Cc3ccc4cc(F)ccc4n3)CC2)CC1)N1CCCC1`, the GTP binding activity (percent of control) was 98%.

For `CC1(C)C2CC=C(/C=N/NC(=O)C3CC3)C1C2` (stereo not drawn), the GTP binding activity (percent of control) is 105%.

With `Cc1ccc(CN2CCN(Cc3ccccc3-c3ccco3)CC2CCO)o1` (stereo not drawn), the GTP binding activity (percent of control) was 104%.

As to `O=C(O)/C=C/C(=O)NNc1ccc([N+](=O)[O-])cc1`, the GTP binding activity (percent of control) is 96%.

Take `O=C(NC(Cc1c[nH]c2ccccc12)C(=O)O)/C(=C/c1ccco1)NC(=O)c1ccccc1` (stereo not drawn): the GTP binding activity (percent of control) was 98%.

As to `COc1ccc(-c2nc(CN3CCN(c4ncccn4)CC3)c(C)o2)cc1C`, the GTP binding activity (percent of control) is 95%.

For `O=C(CCC(=O)OCc1ccc(Cl)cc1)Nc1ccccc1`, the GTP binding activity (percent of control) is 102%.

`CN(C)c1nc(N)nc(Cn2nnc(-c3ccc(C(F)(F)F)cc3)n2)n1`: the GTP binding activity (percent of control) is 104%.

Take `COC(=O)c1ccc(NCC(=O)N2CCCCCC2)cc1`: the GTP binding activity (percent of control) was 106%.
